# Experimental data from PubChem BioAssay (Tox21).
# A number with no mark means an inactive call. Records with an inconclusive call do not appear. A call without a number means that no potency is given here. Activity calls are given as the source filed them. Unless noted, calls come from the whole dose curve; as a rule, active = well fitted curve in the direction sought with a large enough effect in the repeat runs; inconclusive = weak or mixed curves; inactive = no such curve, though single readings can be large; an effect the other way counts as inactive or inconclusive.
# Tests used:
# [1] = A CellTox Green Cytotoxicity Assay to monitor cytotoxicity in HEK293 cells - 16 hour (AID 1224888); note: nearly all actives have a fitted effect of over 35% in size
# In short: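 Real-time, in one plate: 600 HEK293 cells/well with dead-cell DNA dye, pinned compound after 5 h, 37 C incubation over 40 h; viable cells give no appreciable fluorescence.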
# [2] = qHTS RealTime-Glo MT Cell Viability Assay in HepG2 cells - 0 hour (AID 1224889); note: nearly all actives have a fitted effect of over 50% in size
# In short: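 HepG2 suspension premixed with RealTime-Glo reagents is plated at 600 cells per well and left 5 h at 37 C/5% CO2. Compounds in DMSO then go in, and bioluminescence reflecting viable cell number is recorded over 40 h.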
# [3] = A CellTox Green Cytotoxicity Assay to monitor cytotoxicity in HepG2 cells - 8 hour (AID 1224890); note: nearly all actives have a fitted effect of over 45% in size
# In short: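 Cytotoxicity was tracked as dead-cell DNA fluorescence in HepG2 cells treated with test compounds at 37 C; each time-point value comes from one kinetic series spanning 0, 8, 16, 24, 32 and 40 h.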
# [4] = qHTS assay to identify small molecule antagonists of the estrogen receptor alpha (ER-alpha) signaling pathway using the BG1 cell line in the presence of 0.1 nM 17-beta-estradiol - cell viability counter screen (AID 1259241); note: nearly all actives have a fitted effect of over 40% in size
# In short: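 In this screen, hormone-deprived VM7Luc4E2 cells were seeded at 4,000 per well, dosed with compound and 0.1 nM estradiol final, and incubated 22 hr at 37C and 5% CO2; fluorogenic live-cell protease signal reported viability.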
# [5] = qHTS assay to identify small molecule antagonists of the androgen receptor (AR) signaling pathway using the MDA cell line in the presence of 0.5 nM R1881 - cell viability counter screen (AID 1259242); note: nearly all actives have a fitted effect of over 45% in size
# In short: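 Cells seeded at 3,000/well and allowed 5 hr at 37C, 0% CO2 before compound transfer and R1881 (0.5 nM final) addition; 16 hr later, live-cell protease fluorescence indicated cytotoxicity.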
# [6] = target: Estrogen receptor (Homo sapiens) (UniProt P03372); experiment: qHTS assay to identify small molecule antagonists of the estrogen receptor alpha (ER-alpha) signaling pathway using the BG1 cell line in the presence of 0.1 nM 17-beta-estradiol (AID 1259244); note: nearly all actives have a fitted effect of over 50% in size
# In short: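 Luciferase signal from VM7Luc4E2 ERE-reporter cells, co-dosed with test compound and 0.1 nM final 17beta-estradiol for 22 h, read with ONE-Glo.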
# [7] = qHTS assay to identify small molecule HDAC inhibitors (AID 1259364);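 note: wild-type HCT-116 cells with endogenous class I/II HDAC activity; top concentration of the series differs between compounds; nearly all actives have a fitted effect of over 45% in size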
# In short: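 HCT-116 wt cells, 1,500/well, overnight attach. Compounds (DMSO) 2 h, 37 °C. HDAC-Glo I/II, 30 min RT. Luminescence.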
# [8] = qHTS assay to identify small molecule HDAC inhibitors - cell viability counter screen (AID 1259365); note: series mostly up to about 92 µM; nearly all actives have a fitted effect of over 50% in size
# In short: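 Measured quantity is CellTiter-Glo luminescence from wild-type HCT-116 cells after compound incubation of 2hr at 37C, 5% CO2; reagent developed 30min at room temperature.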
# [9] = qHTS assay to identify small molecule agonists of the sonic hedgehog signaling (Shh) pathway - cell viability counter screen (AID 1259366); note: nearly all actives have a fitted effect of over 50% in size
# In short: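 In quantitative high-throughput format, 3T3 Gli1-Luc cells were exposed to compounds for 24hr and multiplexed for viability using CellTiter-Fluor, incubated 1hr at 37C before the fluorescence read.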
# [10] = qHTS assay to identify small molecule antagonists of the sonic hedgehog signaling (Shh) pathway - cell viability counter screen (AID 1259367); note: nearly all actives have a fitted effect of over 55% in size
# In short: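 Conditioned medium drove Shh signaling in 3T3 Gli1-Luc cells exposed to compounds at 37C and 5% CO2. Viability was determined from CellTiter-Fluor fluorescence, with reagent incubated 1 hr after 23 hr of treatment.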
# [11] = qHTS assay to identify small molecule agonists of the sonic hedgehog signaling (Shh) pathway (AID 1259368; calls by dose curve;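 note: NIH/3T3-derived 3T3Gli1-Luc cells carrying a stable Gli1-driven firefly luciferase reporter; series mostly up to about 92 µM; nearly all actives have a fitted effect of over 15% in size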)
# In short: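 Following a 24 hr incubation with DMSO-dissolved compounds at 37 C, 5% CO2, Gli1-Luc NIH/3T3-derived cells received luciferase reagent for 30 min at room temperature prior to luminescence measurement.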
# [12] = qHTS assay to identify small molecule antagonists of the sonic hedgehog signaling (Shh) pathway (AID 1259369; calls by dose curve; note: nearly all actives have a fitted effect of over 45% in size)
# In short: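 Read-out is luminescence from a firefly luciferase gene controlled by the Gli1 response element, in 3T3Gli1-Luc cells pre-incubated 4hr then exposed to compounds and conditioned medium for 24hr.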
# [13] = target: Estrogen receptor beta (Homo sapiens) (UniProt Q92731); experiment: qHTS assay to identify small molecule agonists of the estrogen receptor beta (ER-beta) signaling pathway (AID 1259377; active = well fitted activation curve with a large enough effect in the signal ratio in the repeat runs, not every such curve was filed as active; the % refers to the signal ratio)
# In short: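 Reporter cells (HEK293T, ER-beta-UAS-bla) receive compounds or DMSO after a 6 hr pre-incubation. They then incubate 16 hr at 37C/5% CO2, and fluorescence from LiveBLAzer B/G substrate is measured after 2 hours at room temperature.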
# [14] = target: Estrogen receptor beta (Homo sapiens) (UniProt Q92731); experiment: qHTS assay to identify small molecule antagonists of the estrogen receptor beta (ER-beta) signaling pathway (AID 1259378; active = well fitted inhibition curve with a large enough effect in the signal ratio in the repeat runs, not every such curve was filed as active; the % refers to the signal ratio; note: potency is the fitted concentration of half-maximal effect)
# In short: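 ER-beta-UAS-bla HEK293T (GripTite) cells in 2% charcoal-stripped FBS medium were preincubated 6 hr at 37C, dosed with compound, then stimulated with 1 nM E2 (final) for 16 hr; beta-lactamase reporter read by B/G FRET fluorescence after 2 hr substrate loading.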
# [15] = qHTS assay to identify small molecule agonists of the androgen receptor (AR) signaling pathway in the presence of an antagonist - cell viability counter screen (AID 1259379);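 note: MDA-kb2 human breast cancer cells carrying an MMTV luciferase reporter; series mostly up to about 92 µM; nearly all actives have a fitted effect of over 25% in size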
# In short: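 Each compound was tested at 15 concentrations on MDA-kb2 cells in the presence of 3.0uM nilutamide. Viability was measured by CellTiter-Fluor fluorescence after a 16 hr incubation at 37C in a CO2-free atmosphere.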
# [16] = qHTS assay to identify small molecule antagonists of the estrogen receptor beta (ER-beta) signaling pathway - cell viability counter screen (AID 1259382); note: series mostly up to about 92 µM; nearly all actives have a fitted effect of over 55% in size
# In short: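 CellTiter-Glo ATP luminescence measured after the LiveBLAzer read in the same wells; ER-beta-UAS-bla HEK293T cells, 16 hr compound treatment with 1nM 17-beta-estradiol agonist at 37C, 5% CO2.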
# [17] = qHTS assay to identify small molecule agonists of the estrogen receptor beta (ER-beta) signaling pathway - cell viability counter screen (AID 1259380); note: nearly all actives have a fitted effect of over 30% in size
# In short: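 Compounds dissolved in DMSO were pin-transferred onto ER-beta-UAS-bla HEK293T cells that had settled 6 hr, and exposure ran 16 hr at 37C. Following the reporter read, CellTiter-Glo luminescence after 30 min at room temperature indicated cytotoxicity.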
# [18] = target: Androgen receptor (Homo sapiens) (UniProt P10275); experiment: qHTS assay to identify small molecule agonists of the androgen receptor (AR) signaling pathway in the presence of an antagonist (AID 1259381; calls by dose curve; note: nearly all actives have a fitted effect of over 15% in size)
# In short: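 Plated MDA-kb2 cells (3,000/well) were pre-incubated 5hr, given nilutamide (3.0uM final) or buffer, then dosed with compounds in DMSO at 15 concentrations. Luciferase activity was quantified by luminescence after 16hr at 37C.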
# Estrogen receptor beta (Homo sapiens), sequence (Q92731 whole entry, looked up): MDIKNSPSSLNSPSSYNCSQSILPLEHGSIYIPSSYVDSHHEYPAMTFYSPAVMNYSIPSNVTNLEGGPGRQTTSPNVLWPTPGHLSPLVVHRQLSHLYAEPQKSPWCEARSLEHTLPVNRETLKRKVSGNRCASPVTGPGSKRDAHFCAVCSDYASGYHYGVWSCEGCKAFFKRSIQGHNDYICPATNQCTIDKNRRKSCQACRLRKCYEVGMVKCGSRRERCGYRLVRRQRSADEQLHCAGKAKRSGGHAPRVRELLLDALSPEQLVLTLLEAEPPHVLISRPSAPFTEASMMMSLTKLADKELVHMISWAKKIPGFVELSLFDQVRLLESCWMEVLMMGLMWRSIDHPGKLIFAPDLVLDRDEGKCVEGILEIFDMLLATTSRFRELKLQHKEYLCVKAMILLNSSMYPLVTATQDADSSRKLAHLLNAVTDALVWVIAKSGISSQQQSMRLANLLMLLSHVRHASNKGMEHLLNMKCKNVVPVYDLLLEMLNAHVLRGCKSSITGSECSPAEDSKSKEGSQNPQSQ
# Estrogen receptor (Homo sapiens), sequence (P03372 whole entry, looked up): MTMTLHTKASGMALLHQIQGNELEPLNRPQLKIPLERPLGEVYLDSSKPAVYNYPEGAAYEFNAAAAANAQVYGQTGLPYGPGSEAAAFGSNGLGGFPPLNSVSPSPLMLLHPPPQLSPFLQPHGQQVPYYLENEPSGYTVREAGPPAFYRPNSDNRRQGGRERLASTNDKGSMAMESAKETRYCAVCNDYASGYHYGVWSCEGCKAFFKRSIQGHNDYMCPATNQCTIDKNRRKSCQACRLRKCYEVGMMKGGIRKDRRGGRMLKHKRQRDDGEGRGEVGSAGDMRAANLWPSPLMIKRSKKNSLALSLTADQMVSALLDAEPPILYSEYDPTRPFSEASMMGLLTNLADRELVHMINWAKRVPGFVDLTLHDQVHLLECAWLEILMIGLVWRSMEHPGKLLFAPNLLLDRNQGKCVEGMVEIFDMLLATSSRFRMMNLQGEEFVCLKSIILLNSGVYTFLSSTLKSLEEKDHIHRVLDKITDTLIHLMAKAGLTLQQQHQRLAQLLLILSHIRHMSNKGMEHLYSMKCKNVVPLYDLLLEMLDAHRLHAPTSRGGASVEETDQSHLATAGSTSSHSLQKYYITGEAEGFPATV
# Androgen receptor (Homo sapiens), sequence (P10275 whole entry, looked up): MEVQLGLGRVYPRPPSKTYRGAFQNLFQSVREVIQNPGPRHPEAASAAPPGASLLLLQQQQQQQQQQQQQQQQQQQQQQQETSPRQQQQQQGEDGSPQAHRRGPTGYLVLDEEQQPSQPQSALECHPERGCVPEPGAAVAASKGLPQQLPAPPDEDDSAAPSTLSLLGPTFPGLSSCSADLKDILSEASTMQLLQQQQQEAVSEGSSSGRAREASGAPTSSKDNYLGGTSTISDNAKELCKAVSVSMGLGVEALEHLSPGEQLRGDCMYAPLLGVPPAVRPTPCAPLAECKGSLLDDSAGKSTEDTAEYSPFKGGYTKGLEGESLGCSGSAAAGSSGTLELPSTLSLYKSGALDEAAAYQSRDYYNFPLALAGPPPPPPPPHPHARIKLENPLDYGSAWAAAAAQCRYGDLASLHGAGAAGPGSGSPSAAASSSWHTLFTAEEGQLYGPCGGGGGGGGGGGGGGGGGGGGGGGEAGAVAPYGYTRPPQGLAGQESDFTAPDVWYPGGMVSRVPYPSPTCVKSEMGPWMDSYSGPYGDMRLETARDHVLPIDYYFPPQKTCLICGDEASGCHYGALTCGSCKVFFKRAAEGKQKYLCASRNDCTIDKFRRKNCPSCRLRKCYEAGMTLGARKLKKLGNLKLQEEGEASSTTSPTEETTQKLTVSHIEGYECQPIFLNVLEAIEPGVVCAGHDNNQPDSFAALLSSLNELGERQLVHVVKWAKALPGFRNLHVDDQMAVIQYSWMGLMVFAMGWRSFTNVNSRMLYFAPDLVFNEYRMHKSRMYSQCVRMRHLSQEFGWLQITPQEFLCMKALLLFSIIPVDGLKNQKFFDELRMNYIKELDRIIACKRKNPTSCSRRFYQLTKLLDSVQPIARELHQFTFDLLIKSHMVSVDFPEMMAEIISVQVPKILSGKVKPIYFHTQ
SMILES,Potency [1],Potency [2],Potency [3],outcome [4],outcome [5],outcome [6],Potency [7],outcome [8],outcome [9],outcome [10],outcome [11],Potency [12],Potency [13],Potency [14],outcome [15],outcome [16],outcome [17],outcome [18]
c1ccc(-c2nn[nH]n2)cc1,inactive,inactive,inactive,inactive,inactive,inactive,inactive,inactive,inactive,inactive,inactive,inactive,inactive,inactive,inactive,inactive,–,–
CCCC(CC)c1ccccc1 (centres undefined),inactive,inactive,inactive,inactive,inactive,inactive,inactive,inactive,inactive,inactive,inactive,inactive,inactive,inactive,inactive,inactive,inactive,–
CCC(C)OC(C)CC (centres undefined),inactive,inactive,inactive,inactive,inactive,inactive,inactive,inactive,inactive,inactive,inactive,inactive,inactive,28.3 µM (active),inactive,inactive,–,inactive
CC/C(C)=N\O[Si](C)(O/N=C(\C)CC)O/N=C(\C)CC,inactive,inactive,inactive,inactive,inactive,inactive,inactive,inactive,inactive,inactive,inactive,inactive,–,–,inactive,inactive,inactive,–
C=CC(=O)OCC1CCCO1 (centres undefined),inactive,inactive,inactive,inactive,inactive,inactive,inactive,inactive,–,inactive,inactive,inactive,inactive,inactive,inactive,inactive,–,–
CCCCCC(C)O (centres undefined),inactive,inactive,inactive,inactive,inactive,inactive,inactive,inactive,inactive,inactive,inactive,inactive,–,–,inactive,inactive,inactive,–
c1ccc2cnccc2c1,inactive,inactive,inactive,inactive,inactive,inactive,inactive,inactive,inactive,inactive,–,inactive,–,–,inactive,inactive,inactive,–
COC(=O)c1cccc(Cl)c1,inactive,inactive,inactive,inactive,inactive,inactive,inactive,inactive,inactive,–,inactive,inactive,inactive,inactive,inactive,inactive,–,–
